Bioassay records deposited in PubChem BioAssay by National Center for Advancing Translational Sciences (NCATS).
Compounds with a hit are over-represented: about 3.1% of the library has one in this group of screens.
IL2 activator = activates IL-2 in a cell-based reporter assay. IL-2 activation reporter assay, cell-based qHTS; stimulated with anti-CD3/CD4/CD28 beads; in transgenic mouse T cells. 0.065% of 360,000 active. activation, % (series mostly up to about 46 µM); in the data active = activation above about 50%; inconclusive = mostly about 30% to 49%
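Quantitative HTS in unstimulated transgenic mouse T cells, with memory T cells as non-tolerant control and PMA/ionomycin as tolerance-bypass control. Compound pretreatment lasted 60 minutes before 18 h bead stimulation; EGFP/DsRed fluorescence read.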
ELG1 repair inh = inhibitors of ELG1-dependent DNA repair in HEK293T cells; HEK293T ELG1-luciferase reporter, luminescence, 16 h; DNA damage induced by 5-fluorouridine; Potency, µM (doses to about 46.1 µM), usual class: inhibitors; 2.3% of 330,000 active; AID 504467; note: nearly all actives have a fitted effect of over 55% in size
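Overnight (16 hr) co-exposure of 2,000 cells/well to 5-fluorouridine and compound at 37 °C preceded detection. Luciferase was quantified via ONE-Glo luminescence; loss of signal denotes inhibition.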
Nrf2 activator = activators of Nrf2 (ARE) signaling; AREc32 ARE-luciferase reporter (MCF7-derived line), luminescence, 24 h; Potency, µM (titrated, usually from 46.1 µM), actives largely listed as activators; 0.31% of 410,000 active; AID 624171; note: nearly all actives have a fitted effect of over 65% in size
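ARE-driven firefly luciferase activity in AREc32 cells measured after a 24 hr compound exposure at 37 deg C, using Steady-Glo reagent and a 30 min room-temperature hold.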
BRCA1 expr up = increases BRCA1 expression; MCF7-BRCA1-FFLuc reporter, luminescence, 48 h; response scale: scaled: vehicle 0%, 10 µM genistein 100%; Potency, µM (series often up to 46.1 µM), actives largely listed as activators; 1.1% of 380,000 active; AID 624202; note: nearly all actives have a fitted effect of over 80% in size
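Quantitative HTS in MCF7 cells stably reporting BRCA1 expression via firefly luciferase. Compound treatment lasts 48 h at 37 °C in phenol-red free MEM. Activation is expressed relative to genistein at 10 microM and DMSO.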
Each line names hits and unclear results; the compound was inactive in the other large screens. Unless noted, calls come from the whole dose curve; as a rule, active = well fitted curve in the direction sought with a large enough effect; inconclusive = small, poorly fitted or top-dose-only effect, or another doubt; inactive = no such curve, though single readings can be large; an effect the other way counts as inactive or inconclusive.

C/C(=N\Nc1cc(C(F)(F)F)ccc1Cl)c1ccccc1O	Nrf2 activator 11µM
O=C(NC(=S)Nc1cccc([N+](=O)[O-])c1)c1ccccc1	ELG1 repair inh inconclusive, Nrf2 activator inconclusive, BRCA1 expr up 11µM
CN1CCN(c2ccccc2NC(=O)c2ccc(-c3ccc(Cl)cc3Cl)o2)CC1	ELG1 repair inh 21µM
Cc1ccc(/C=N/N2CCN(c3ccccc3)CC2)cc1	ELG1 repair inh inconclusive, BRCA1 expr up 12.6µM
Cc1cc(C)nc(NC(=O)/C=C/c2ccccc2Cl)n1	ELG1 repair inh inconclusive, Nrf2 activator 8.9µM
Cc1csc(NC(=O)/C=C/c2ccco2)n1	ELG1 repair inh inconclusive, Nrf2 activator 1.8µM
COc1ccc2nc3oc(C(=O)NC4CCN(Cc5ccccc5)CC4)cc3cc2c1	ELG1 repair inh inconclusive
CCCCN=c1scc(-c2ccc3c(c2)NC(=O)CO3)n1N=C1CCCC1	ELG1 repair inh 23µM
CCOC(=O)c1sc(=S)n(C)c1NC(=O)c1ccccc1	none
O=C(CN1C(=O)c2cccnc2Oc2ccc(Cl)cc21)Nc1cccc(C(F)(F)F)c1	none (no result: IL2 activator, ELG1 repair inh, BRCA1 expr up)
Cc1ccc(N2CS(=O)(=O)/C(=C/N(C)C)C2=O)cc1	ELG1 repair inh inconclusive
Cc1cc(C)c(NC(=O)COC(=O)c2cccc3c2C(=O)c2ccccc2C3=O)c(C)c1	ELG1 repair inh 13µM
CCOc1ccccc1-n1nnnc1SCC(=O)NC(=O)NCc1ccco1	ELG1 repair inh 26µM
CC(C)C(=O)N1CCC1(C)C(=O)Nc1ccc2[nH]ccc2c1 (centres undefined)	none (no result: ELG1 repair inh)
C=CCNCC(=O)Nc1sc2c(c1C(=O)Nc1ccc(OC)cc1OC)CCC2	ELG1 repair inh 21µM
CC(=O)c1ccc(NC(=O)CSc2ccc(-c3sc(C)nc3C)nn2)cc1	ELG1 repair inh 18µM
O=C(CSc1nc2c(c(=O)[nH]1)CCC2)Nc1cccc(O)c1	none (no result: IL2 activator, ELG1 repair inh, BRCA1 expr up)
CCOC(=O)c1ccc2c(c1)N(Cc1cccc(C(F)(F)F)c1)C(=O)c1ccccc1S2(=O)=O	none (no result: IL2 activator, ELG1 repair inh, BRCA1 expr up)
Cc1occc1C(=O)NCCCCNC(=O)c1ccoc1C	none
O=[N+]([O-])c1cccc(-c2ccc(C(=S)N3CCOCC3)o2)c1	ELG1 repair inh inconclusive, Nrf2 activator inconclusive, BRCA1 expr up 4.5µM
CCC(=O)Nc1ccc(NC(=O)c2ccccn2)cn1	ELG1 repair inh inconclusive, BRCA1 expr up inconclusive
CCN(CC)C(=O)c1sc(NC(=O)c2ccc3c(c2)OCO3)c(C(N)=O)c1C	ELG1 repair inh inconclusive, BRCA1 expr up 11µM
CC1CCN(S(=O)(=O)c2ccc3c(c2)c(=O)c(C(=O)NCc2cccs2)cn3C)CC1	none
COc1ccc2c(CC(=O)N3CCc4ccccc43)coc2c1	ELG1 repair inh inconclusive, BRCA1 expr up 3.5µM
COc1ccc2[nH]c(=O)c(CN(Cc3cccs3)C(=S)Nc3cccc(C)c3)cc2c1	ELG1 repair inh 5.8µM
O=C(NC1CCCC1)C(C1CC1)n1c(-c2ccccn2)nc2ccccc21 (centres undefined)	none (no result: ELG1 repair inh, Nrf2 activator, BRCA1 expr up)
O=C(Nc1ccc(Cl)c(C(F)(F)F)c1)C(Cc1ccccc1)NS(=O)(=O)c1cccc2nsnc12 (centres undefined)	none (no result: IL2 activator, ELG1 repair inh, BRCA1 expr up)
CCCCNC(=O)C(NC(=O)c1ccc2c(c1)OCO2)C(=O)c1ccccc1 (centres undefined)	none (no result: ELG1 repair inh, Nrf2 activator, BRCA1 expr up)
COc1ccc(NC(=O)CN2CCN(c3ccccc3F)CC2)c(OC)c1	none (no result: IL2 activator, ELG1 repair inh, BRCA1 expr up)
COC(=O)c1ccc(NC(=O)CN2CCCN(Cc3ccc(Cl)cc3)S2(=O)=O)cc1	none (no result: IL2 activator, ELG1 repair inh, BRCA1 expr up)
COc1ccc(CCNC(=O)c2ccccc2Cl)cc1OC	none
CC(=O)N1c2ccc(S(=O)(=O)N3CCC(C(=O)NCc4ccccc4Cl)CC3)cc2CC1C (centres undefined)	ELG1 repair inh 23µM
CCc1ccc(NCc2cc3ccc(OC)cc3n(CC(=O)Nc3ccc(F)cc3F)c2=O)cc1	none (no result: IL2 activator, ELG1 repair inh)
O=C(Nc1ccc(Cl)cc1)N1CCN(c2ccccc2)CC1	none
Cc1ccc(C(=O)OCn2ncc(Cl)c(Cl)c2=O)cc1	ELG1 repair inh 7.31µM, Nrf2 activator inconclusive
CCN(CC(=O)Nc1ccc(OC)cc1)C(=O)c1cc(-c2cccs2)nn1-c1ccccc1	ELG1 repair inh inconclusive
O=C(c1ccc(S(=O)(=O)N2CCCCCC2)cc1)N1CCN(Cc2ccccc2)CC1	ELG1 repair inh inconclusive
CCc1ccccc1NC(=O)C(CCSC)NS(=O)(=O)c1ccc2c(c1)oc(=O)n2C (centres undefined)	none (no result: IL2 activator, ELG1 repair inh)
COc1cc2c(NC3CCN(C)CC3)nc(N3CCCN(C)CC3)nc2cc1OCCCCCN(C)C	none (no result: IL2 activator, ELG1 repair inh, Nrf2 activator)
Cc1ccc([N+](=O)[O-])cc1NC(=O)c1ccccc1	Nrf2 activator 7.9µM
O=C(c1ccc(Cl)c(S(=O)(=O)N2CCCCC2)c1)N1CCCCC1	none
O=C(Nc1sc2c(c1C(=O)NCc1ccco1)CCCC2)c1cc(=O)c2ccccc2o1	none (no result: IL2 activator, ELG1 repair inh, BRCA1 expr up)
CCN(CC)S(=O)(=O)c1cccc(S(=O)(=O)c2cccc(S(=O)(=O)N(CC)CC)c2)c1	ELG1 repair inh 8.9µM
O=C(COC(=O)c1c2c(nc3ccccc13)CCN(Cc1ccccc1)C2)Nc1c(F)cccc1F	ELG1 repair inh 5.8µM
COc1ccc2ccccc2c1/C=N/Nc1cccc(C(=O)O)c1	ELG1 repair inh inconclusive, BRCA1 expr up 3.55µM
Cc1cccc(NC(=O)CSc2nnc(-c3ccccc3C)o2)c1	ELG1 repair inh inconclusive, BRCA1 expr up 13µM
Cc1cc(C(=O)Nc2ccc([N+](=O)[O-])cn2)cs1	ELG1 repair inh inconclusive, Nrf2 activator inconclusive, BRCA1 expr up 3.2µM
CC(C)(C)SCCNC(=O)/C=C/c1ccc(F)cc1	ELG1 repair inh inconclusive, BRCA1 expr up inconclusive
O=C(OC(C(=O)N1CCOCC1)c1ccccc1)c1c2c(nc3ccccc13)CCCC2 (centres undefined)	none (no result: IL2 activator, ELG1 repair inh, Nrf2 activator)
COc1ccc(C)cc1-n1nnc(C(=O)Nc2cccc(SC)c2)c1C	none (no result: IL2 activator, ELG1 repair inh, BRCA1 expr up)
COc1cccc(/C=N/Nc2cc(-n3nc(C)cc3-c3ccccc3)ncn2)c1O	ELG1 repair inh 5.2µM
CC(C)(C)[C@H]1COC(=O)[C@@H](Cc2ccc(F)cc2)CC/C=C/C[C@@H](CC(=O)N[C@@H](CO)Cc2ccccc2)C(=O)N1	ELG1 repair inh 25.9µM
COc1ccc(N2CCN(C(=O)c3ccc(COc4ccc([N+](=O)[O-])cc4)o3)CC2)cc1	ELG1 repair inh 21µM
CCCCN(C(=O)Cc1cccs1)c1nnc(-c2cccnc2)s1	ELG1 repair inh inconclusive, BRCA1 expr up 3.16µM
CC(C)c1ccc(-c2noc(SCC(=O)N3CCCCC3)n2)cc1	none (no result: IL2 activator, ELG1 repair inh, BRCA1 expr up)
COc1cccc(CN(C(=O)c2oc3ccccc3c2C)C2CCS(=O)(=O)C2)c1 (centres undefined)	none (no result: IL2 activator, ELG1 repair inh, BRCA1 expr up)
O=C(NC1CCCC1)c1cnn(-c2ccc(F)cc2F)c1C1CCNCC1	none (no result: IL2 activator, ELG1 repair inh)
COc1cc(SC)ccc1C(=O)Nc1ccc(C)cc1C	ELG1 repair inh inconclusive, BRCA1 expr up 7.94µM
Cn1c(NCc2ccccc2)nc2c1c(=O)n(Cc1ccc(Br)cc1)c(=O)n2C	ELG1 repair inh 21µM
